Test results published in PubChem BioAssay (Tox21).
Records with an inconclusive call do not appear. A call without a number means that no potency is given here. Activity calls are given as the source filed them. Unless noted, calls follow the shape of the dose curve; as a rule, active = well fitted curve in the direction sought with a large enough effect in the repeat runs; inconclusive = weak or mixed curves; inactive = no such curve, though single readings can be large; an effect the other way counts as inactive or inconclusive.

Columns and labels:
[1] = qHTS assay to identify small molecule antagonists of the estrogen receptor alpha (ER-alpha) signaling pathway using the BG1 cell line in the presence of 0.1 nM 17-beta-estradiol - cell viability counter screen (AID 1259241); also: nearly all actives have a fitted effect of over 40% in size; also: potency is read from the fitted curve at half-maximal effect
Procedure, shortened: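 VM7Luc4E2 cells (endogenous full-length ER-alpha, 4xERE-luciferase), cultured 5 days in charcoal-stripped serum, exposed to compounds with 0.1 nM 17beta-estradiol (final) for 22 hr at 37C. Viability read in same wells as live-cell protease fluorescence after 30 min.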

[2] = qHTS assay to identify small molecule antagonists of the androgen receptor (AR) signaling pathway using the MDA cell line in the presence of 0.5 nM R1881 - cell viability counter screen (AID 1259242); also: nearly all actives have a fitted effect of over 45% in size; also: potency is read from the fitted curve at half-maximal effect
Procedure, shortened: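 MDA-kb2 cells (human breast carcinoma, stably carrying MMTV-luciferase reporter) were exposed to compounds with 0.5 nM R1881 (final) for 16 hr at 37C, 0% CO2; viability then read as live-cell protease fluorescence (CellTiter-Fluor, 30 min) in the same wells.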

[3] = target: Estrogen receptor (Homo sapiens) (UniProt P03372); assay: qHTS assay to identify small molecule antagonists of the estrogen receptor alpha (ER-alpha) signaling pathway using the BG1 cell line in the presence of 0.1 nM 17-beta-estradiol (AID 1259244); also: nearly all actives have a fitted effect of over 50% in size; also: potency is read from the fitted curve at half-maximal effect
Estrogen receptor (Homo sapiens), sequence (P03372 whole entry, looked up): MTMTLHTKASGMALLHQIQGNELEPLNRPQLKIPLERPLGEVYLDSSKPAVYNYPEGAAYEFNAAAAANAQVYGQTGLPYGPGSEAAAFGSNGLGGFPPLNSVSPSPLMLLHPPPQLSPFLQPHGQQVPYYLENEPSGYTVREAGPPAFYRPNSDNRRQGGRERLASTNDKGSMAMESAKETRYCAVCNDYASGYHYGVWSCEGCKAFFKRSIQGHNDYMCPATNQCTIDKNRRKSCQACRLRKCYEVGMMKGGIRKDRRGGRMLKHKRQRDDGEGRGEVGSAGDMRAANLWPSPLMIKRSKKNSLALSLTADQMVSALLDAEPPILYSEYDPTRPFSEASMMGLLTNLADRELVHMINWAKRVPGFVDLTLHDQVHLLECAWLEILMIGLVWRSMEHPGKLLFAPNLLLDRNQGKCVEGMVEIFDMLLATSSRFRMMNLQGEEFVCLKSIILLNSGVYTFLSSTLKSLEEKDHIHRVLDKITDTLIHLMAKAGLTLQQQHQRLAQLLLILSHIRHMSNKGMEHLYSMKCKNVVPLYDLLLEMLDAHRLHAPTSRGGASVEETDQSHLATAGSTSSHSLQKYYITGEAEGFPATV
Procedure, shortened: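 VM7Luc4E2 cells (endogenous full-length ER-alpha, stable 4xERE-luciferase) were grown 5 days in phenol red-free medium with charcoal-stripped FBS, then exposed 22 h at 37C to compounds plus 0.1 nM (final) 17beta-estradiol; ONE-Glo luminescence read-out.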

[4] = qHTS assay to identify small molecule HDAC inhibitors - cell viability counter screen (AID 1259365); also: nearly all actives have a fitted effect of over 50% in size; also: potency is read from the fitted curve at half-maximal effect
Procedure, shortened: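 Wild-type HCT-116 cells, 1,500/well, cultured overnight, then compound-treated 2 h at 37 C. Viability measured as ATP luminescence with CellTiter-Glo after 30 min at room temperature.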

[5] = qHTS assay to identify small molecule agonists of the sonic hedgehog signaling (Shh) pathway (AID 1259368; calls by dose curve; also: series mostly up to about 92 µM; nearly all actives have a fitted effect of over 15% in size)
Procedure, shortened: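 NIH/3T3-derived 3T3Gli1-Luc cells carrying a stably integrated Gli1 response element–firefly luciferase reporter were plated, left 4 hr at 37 C, then given compounds in DMSO for 24 hr. Luminescence was read 30 min after adding luciferase reagent.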

[6] = target: Estrogen receptor beta (Homo sapiens) (UniProt Q92731); assay: qHTS assay to identify small molecule antagonists of the estrogen receptor beta (ER-beta) signaling pathway (AID 1259378; active = well fitted inhibition curve with a large enough effect in the signal ratio in the repeat runs, not every such curve was filed as active; the % refers to the signal ratio; also: potency is read from the fitted curve at half-maximal effect)
Estrogen receptor beta (Homo sapiens), sequence (Q92731 whole entry, looked up): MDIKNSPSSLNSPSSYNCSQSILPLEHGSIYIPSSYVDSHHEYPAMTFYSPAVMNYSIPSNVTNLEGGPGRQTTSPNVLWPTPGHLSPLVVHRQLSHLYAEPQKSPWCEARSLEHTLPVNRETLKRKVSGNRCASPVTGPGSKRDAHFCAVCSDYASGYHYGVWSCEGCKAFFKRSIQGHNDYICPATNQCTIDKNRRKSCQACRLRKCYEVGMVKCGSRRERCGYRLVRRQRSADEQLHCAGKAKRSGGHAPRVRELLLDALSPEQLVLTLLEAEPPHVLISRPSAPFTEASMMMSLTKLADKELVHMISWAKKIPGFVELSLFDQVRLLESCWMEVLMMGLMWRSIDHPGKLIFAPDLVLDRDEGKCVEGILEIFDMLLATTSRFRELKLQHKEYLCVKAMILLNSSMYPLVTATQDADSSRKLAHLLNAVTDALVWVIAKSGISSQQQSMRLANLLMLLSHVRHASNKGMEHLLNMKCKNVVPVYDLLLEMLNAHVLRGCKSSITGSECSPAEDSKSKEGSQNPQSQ
Procedure, shortened: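 Antagonist mode: compounds added to beta-lactamase reporter HEK293T ER-beta-UAS cells stimulated with E2 (1nM final), 16 hr at 37C. LiveBLAzer B/G FRET substrate, 2 hours room temperature, fluorescence read-out.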

[7] = qHTS assay to identify small molecule agonists of the androgen receptor (AR) signaling pathway in the presence of an antagonist - cell viability counter screen (AID 1259379); also: nearly all actives have a fitted effect of over 25% in size; also: potency is read from the fitted curve at half-maximal effect
Procedure, shortened: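 MDA-kb2 human breast carcinoma cells (stable MMTV-luciferase, AR/GR responsive) were seeded 3,000 cells/well, pre-incubated 5 hr at 37C without CO2, then given 3.0uM nilutamide and compounds at 15 concentrations for 16 hr. Viability was read by CellTiter-Fluor fluorescence.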

[8] = qHTS assay to identify small molecule agonists of the estrogen receptor beta (ER-beta) signaling pathway - cell viability counter screen (AID 1259380); also: nearly all actives have a fitted effect of over 30% in size; also: potency is read from the fitted curve at half-maximal effect
Procedure, shortened: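 ER-beta-UAS-bla HEK293T cells in medium with 2% charcoal-stripped FBS were preincubated 6 hr at 37C, dosed with compound in DMSO for 16 hr, then after the bla read, CellTiter-Glo was added for 30 min at room temperature; luminescence recorded.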

[9] = qHTS assay to identify small molecule antagonists of the estrogen receptor beta (ER-beta) signaling pathway - cell viability counter screen (AID 1259382); also: nearly all actives have a fitted effect of over 55% in size; also: potency is read from the fitted curve at half-maximal effect
Procedure, shortened: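 ER-beta-UAS-bla HEK293T cells (2,000/well, 2% charcoal-stripped FBS) were pre-incubated 6 hr at 37C, then given compound plus 1nM final 17-beta-estradiol for 16 hr. Viability was read in the same wells by CellTiter-Glo luminescence after 30 min at room temperature.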

[10] = target: Estrogen receptor (Homo sapiens) (UniProt P03372); assay: qHTS assay to identify small molecule agonists of the estrogen receptor alpha (ER-alpha) signaling pathway in the presence of an antagonist (AID 1259383; calls by dose curve; also: nearly all actives have a fitted effect of over 15% in size; also: potency is read from the fitted curve at half-maximal effect; as to activation: top concentration of the series differs between compounds)
Procedure, shortened: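 VM7Luc4E2 cells (endogenous full-length ER-alpha, 4×ERE-luciferase) were precultured 5 days in phenol red-free medium with 10% charcoal-stripped FBS, given 10.0nM ICI-182,780 (final), then treated with compounds at 15 concentrations for 22hr at 37C; luminescence read with ONE-Glo.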

[11] = qHTS assay to identify small molecule agonists or antagonists of the thyroid stimulating hormone receptor (TSHR) signaling pathway - wild type cell line counter screen (AID 1259384; calls by dose curve)
Procedure, shortened: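 Counter screen in untransfected Hek293: compounds (15-point titration, triplicate) plus phosphodiesterase inhibitor Ro20-1724 added after 18 h plating; 30 min RT. Intracellular cAMP via competitive d2/cryptate immunoassay, 1 h incubation.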

[12] = target: Thyrotropin receptor (Homo sapiens) (UniProt P16473); assay: qHTS assay to identify small molecule antagonists of the thyroid stimulating hormone receptor (TSHR) signaling pathway (AID 1259385; calls by dose curve; also: nearly all actives have a fitted effect of over 20% in size; also: potency is read from the fitted curve at half-maximal effect)
Thyrotropin receptor (Homo sapiens), sequence (P16473 whole entry, looked up): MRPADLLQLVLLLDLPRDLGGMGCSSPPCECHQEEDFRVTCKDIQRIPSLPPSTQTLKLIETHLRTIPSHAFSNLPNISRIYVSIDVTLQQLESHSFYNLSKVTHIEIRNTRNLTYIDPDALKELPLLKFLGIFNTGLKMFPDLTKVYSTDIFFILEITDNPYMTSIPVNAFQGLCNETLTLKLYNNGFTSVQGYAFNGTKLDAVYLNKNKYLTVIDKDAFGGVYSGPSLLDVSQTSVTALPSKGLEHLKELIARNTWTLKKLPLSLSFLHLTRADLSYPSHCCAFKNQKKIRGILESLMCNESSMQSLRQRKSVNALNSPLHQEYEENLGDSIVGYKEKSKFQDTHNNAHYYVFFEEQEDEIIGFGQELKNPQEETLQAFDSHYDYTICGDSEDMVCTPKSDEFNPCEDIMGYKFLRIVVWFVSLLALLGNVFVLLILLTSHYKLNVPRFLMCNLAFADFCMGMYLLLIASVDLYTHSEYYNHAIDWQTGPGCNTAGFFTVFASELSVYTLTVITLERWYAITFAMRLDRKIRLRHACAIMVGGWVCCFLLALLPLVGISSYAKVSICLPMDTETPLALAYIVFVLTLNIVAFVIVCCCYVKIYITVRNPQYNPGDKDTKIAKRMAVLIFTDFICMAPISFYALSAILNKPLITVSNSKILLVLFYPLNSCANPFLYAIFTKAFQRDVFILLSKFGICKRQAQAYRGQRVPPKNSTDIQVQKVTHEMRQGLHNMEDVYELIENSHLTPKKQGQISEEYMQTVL
Procedure, shortened: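 Antagonist mode: compound-treated TSHR-expressing HEK293 cells were stimulated with 1.5 ng/mL TSH (final) in presence of Ro20-1724 for 30 min at RT. HTRF cAMP detection after 1 h; each compound tested at 15 concentrations, triplicate.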

[13] = qHTS assay to identify small molecule HDAC inhibitors (AID 1259364); also: top concentration of the series differs between compounds; nearly all actives have a fitted effect of over 45% in size
Procedure, shortened: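 Wild-type HCT-116 cells were plated overnight, exposed to compounds for 2 h at 37 °C, then given HDAC-Glo class I/II luminogenic reagent for 30 min at room temperature before luminescence was read.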

[14] = qHTS assay to identify small molecule agonists of the sonic hedgehog signaling (Shh) pathway - cell viability counter screen (AID 1259366); also: nearly all actives have a fitted effect of over 50% in size; also: potency is read from the fitted curve at half-maximal effect
Procedure, shortened: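 NIH/3T3-derived Gli1-Luc reporter cells, 2,000 per well, received compound after 4 h and were treated about 23 h at 37C. Viability measured in the same wells by CellTiter-Fluor fluorescence after 1 h.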

[15] = qHTS assay to identify small molecule antagonists of the sonic hedgehog signaling (Shh) pathway - cell viability counter screen (AID 1259367); also: nearly all actives have a fitted effect of over 55% in size; also: potency is read from the fitted curve at half-maximal effect
Procedure, shortened: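 Using CellTiter-Fluor, viability of Gli1-Luc reporter 3T3 cells is read by fluorescence in the wells used for the Shh luciferase assay. Treatment lasts 23 hr with conditioned medium, then reagent 1 hr at 37C.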

[16] = target: Estrogen receptor beta (Homo sapiens) (UniProt Q92731); assay: qHTS assay to identify small molecule agonists of the estrogen receptor beta (ER-beta) signaling pathway (AID 1259377; active = well fitted activation curve with a large enough effect in the signal ratio in the repeat runs, not every such curve was filed as active; the % refers to the signal ratio; also: potency is read from the fitted curve at half-maximal effect)
Procedure, shortened: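 ER-beta-UAS-bla HEK293T cells in medium with 2% charcoal-stripped FBS were exposed to compounds for 16 h at 37C. Beta-lactamase reporter activity was read as fluorescence after 2 h with LiveBLAzer B/G FRET substrate at room temperature.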

[17] = qHTS assay to identify small molecule antagonists of the sonic hedgehog signaling (Shh) pathway (AID 1259369; calls by dose curve; also: nearly all actives have a fitted effect of over 45% in size; also: potency is read from the fitted curve at half-maximal effect)
Procedure, shortened: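 NIH/3T3-derived 3T3Gli1-Luc cells with stably integrated Gli1-Luc reporter were preincubated 4hr at 37 C, then given compounds in DMSO plus Shh conditioned medium and incubated 24hr. Firefly luciferase luminescence read after 30min reagent at room temperature.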

[18] = qHTS assay to identify small molecule phospholipidosis (PLD) inducers (AID 1259344; active = well fitted curve in the direction sought with a large enough effect; an effect the other way counts as inactive or inconclusive)
Procedure, shortened: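 Fluorescent phospholipid staining (LipidTOX Red) measured by automated microscopy in fixed HepG2 cells after 24 h treatment; nuclei counterstained with Hoechst 33342; amiodarone as reference inducer.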

Compound | Potency [1] | Potency [2] | Potency [3] | Potency [4] | Potency [5] | Potency [6] | Potency [7] | Potency [8] | Potency [9] | Potency [10] | Potency [11] | Potency [12] | Potency [13] | Potency [14] | Potency [15] | Potency [16] | Potency [17] | outcome [18]
N#CSCc1ccccc1 | inactive | inactive | inactive | inactive | inactive | inactive | inactive | inactive | inactive | inactive | inactive | inactive |  |  |  |  |  | 
COC(=O)C(C)N(C(=O)c1ccco1)c1c(C)cccc1C (configuration not stated) | inactive | inactive | inactive |  | inactive | inactive | inactive | inactive | inactive | inactive | inactive | inactive | inactive | inactive | inactive | inactive |  | 
CCCCCCC[CH2][Sn]([Cl])([Cl])[CH2]CCCCCCC | inactive | inactive | inactive | inactive |  | 48.5 µM (active) | inactive |  | inactive | inactive | inactive | inactive | inactive | inactive | inactive | inactive | inactive | 
[F][Sn]([c]1ccccc1)([c]1ccccc1)[c]1ccccc1 | 24.3 µM (active) | 2.17 µM (active) | 2.73 µM (active) | inactive | inactive |  | 4.33 µM (active) | 1.22 µM (active) | 1.22 µM (active) | inactive | inactive | 15.4 µM (active) |  | 0.0969 µM (active) | 0.154 µM (active) |  | 0.0486 µM (active) | 
CC[C@]1(O)CC[C@H]2[C@@H]3CCC4=CCCC[C@@H]4[C@H]3CC[C@@]21C | inactive | inactive |  | inactive | inactive |  | inactive |  | inactive | 0.0019 µM (active) | inactive | inactive | inactive | inactive | inactive | 0.0067 µM (active) | 13.3 µM (active) | inactive
C#CCO | inactive | inactive | inactive | inactive | inactive | inactive | inactive | inactive | inactive |  | inactive |  | inactive |  | inactive | inactive | inactive | 
C=Cc1cccc(CCl)c1 | inactive | inactive | inactive | inactive | inactive | inactive | inactive | inactive | inactive | inactive | inactive | inactive | inactive |  | inactive | inactive | inactive | 
CN1C2CCC(C)(C)C1CC(OC(=O)C(O)(c1cccs1)c1cccs1)C2 (configuration not stated) | inactive | inactive | inactive | inactive | inactive |  | inactive | inactive | inactive | inactive | inactive | inactive | inactive |  | inactive |  |  | 
CC[C@H](C)[C@H]1O[C@]2(C=C[C@@H]1C)C[C@@H]1C[C@@H](C/C=C(\C)[C@@H](O[C@H]3C[C@H](OC)[C@@H](O[C@H]4C[C@H](OC)[C@@H](NC)[C@H](C)O4)[C@H](C)O3)[C@@H](C)/C=C/C=C3\CO[C@@H]4[C@H](O)C(C)=C[C@@H](C(=O)O1)[C@]34O)O2 | 15.4 µM (active) | 17.2 µM (active) | 10.9 µM (active) | 48.6 µM (active) | inactive |  | 19.3 µM (active) | 9.69 µM (active) | 21.7 µM (active) |  | inactive | 27.3 µM (active) | inactive | 12.2 µM (active) | 13.7 µM (active) |  | 3.06 µM (active) | 
C=CCOC(=O)c1ccccc1N | inactive | inactive | inactive |  | inactive |  | inactive | 30.8 µM (active) | inactive |  | inactive | inactive |  | inactive | inactive | inactive | inactive | 
CCO/N=C(\CC)C1=C(O)CC(c2c(C)cc(C)cc2C)CC1=O (configuration not stated) | inactive | inactive | inactive | inactive | inactive |  | inactive |  | inactive | inactive |  |  | inactive | inactive | inactive |  | 5.45 µM (active) | 
Oc1cc(Cl)cc(Cl)c1 | inactive | inactive | inactive | inactive | inactive |  | inactive | inactive | inactive | inactive |  |  | inactive | inactive | inactive |  |  | 
CCOP(=O)(Sc1ccccc1)Sc1ccccc1 | inactive | inactive | inactive | inactive | inactive |  | inactive |  | inactive | inactive | inactive | inactive | inactive | inactive | inactive |  | inactive | 
O=Cc1ccccc1 | inactive | inactive |  | inactive | inactive | inactive | inactive | inactive | inactive |  | inactive | inactive | inactive | inactive | inactive | inactive | inactive | inactive
C=C(C)C(=O)[O][Sn]([CH2]CCC)([CH2]CCC)[CH2]CCC | 0.77 µM (active) | 0.545 µM (active) | 0.486 µM (active) |  | inactive |  | 1.72 µM (active) | 1.37 µM (active) | 1.54 µM (active) |  | inactive | 12.2 µM (active) |  | 0.172 µM (active) | 0.486 µM (active) |  | 0.217 µM (active) | 
